Structures are written as SMILES. Screen size: about 16,000 compounds; about 2,600 (16%) were called active. Another 20% or so got no clear call; they are omitted. Calls follow the shape of the dose curve; as a rule, active = well fitted curve in the direction sought with a large enough effect; inconclusive = small, poorly fitted or top-dose-only effect, or effect the other way; inactive = no such curve, though single readings can be large or run the other way. Not all results are given here. A structure can be active in one record and inactive in another.

The AC50 is the concentration giving half of the maximal activity seen.
% is scaled to controls: 0 for no effect and ±100 for the full control effect.

The target of the assay is Cytochrome P450 2D6 (Homo sapiens) (UniProt P10635). Nature of the assay: Cytochrome panel assay with activity outcomes. The conditions noted are these: recombinant CYP, pro-luciferin dealkylation, luminescence, p450-cyp2d6; series mostly up to 57.1 µM; activity, negative = inhibition: at the top concentration.
Sequence of Cytochrome P450 2D6 (Homo sapiens) (P10635 whole entry, looked up): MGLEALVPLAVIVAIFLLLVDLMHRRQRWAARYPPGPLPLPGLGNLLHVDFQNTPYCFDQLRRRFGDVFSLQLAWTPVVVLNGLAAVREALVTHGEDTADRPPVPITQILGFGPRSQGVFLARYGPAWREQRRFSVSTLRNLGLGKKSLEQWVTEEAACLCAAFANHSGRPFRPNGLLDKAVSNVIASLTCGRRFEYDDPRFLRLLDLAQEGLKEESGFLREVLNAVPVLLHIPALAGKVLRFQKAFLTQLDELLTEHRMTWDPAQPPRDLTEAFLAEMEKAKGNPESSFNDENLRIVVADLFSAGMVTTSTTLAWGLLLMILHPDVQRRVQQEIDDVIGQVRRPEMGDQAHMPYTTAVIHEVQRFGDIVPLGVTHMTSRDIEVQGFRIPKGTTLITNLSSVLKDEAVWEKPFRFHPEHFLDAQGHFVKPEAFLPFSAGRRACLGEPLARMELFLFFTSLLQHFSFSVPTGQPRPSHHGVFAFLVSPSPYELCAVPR
Regarding `O=C1CCC[C@@H](C(C(=O)OCc2ccccc2)C(=O)OCc2ccccc2)C1`, the activity, negative = inhibition is -12.9% [at 11.4 µM] (inactive).

Take `O=C1C[C@H](c2ccccc2)[C@@H](c2ccc(Br)cc2)O1`: the activity, negative = inhibition is -20.8% [at 11.4 µM] (inactive).

Regarding `N=C(N)SCc1cccc(-c2nc3ccccc3c(=O)o2)c1`, the activity, negative = inhibition is 6.52% [at 11.4 µM] (inactive).

Take `O=C(O)/C=C\C(=O)Nc1ncn[nH]1`: the activity, negative = inhibition was 3.54% [at 11.4 µM] (inactive).

For the molecule `C=CCn1c(SCC(=O)N2CC(=O)Nc3ccccc32)nc2scc(-c3ccccc3)c2c1=O`, the “activity, negative = inhibition” value was -13.4% (inactive).

In the case of `CC(=O)Nc1ccc(S(=O)(=O)N2CCN(c3nc(NC4CCCC4)c4ccccc4n3)CC2)cc1`, the AC50 is 12.6 µM (active).

On to `C=C(C)C1CC=C(C)/C(=N/NC(=O)c2ccc(NC(=O)c3cccc(C)c3)cc2)C1` (centres undefined), for which the “activity, negative = inhibition” value was -15.3% (inactive).

As for `O=C(NCCc1c[nH]c2ccccc12)[C@@H]1C[C@H]1[C@@H](NP(=O)(c1ccccc1)c1ccccc1)c1ccccc1`, the “activity, negative = inhibition” value is -5.26% (inactive).

As to `Cc1ccccc1NC(=O)CSc1nc(N2CCCCC2)nc(N2CCCCC2)n1`, the “activity, negative = inhibition” value was 14.4% (inactive).

For the molecule `CCN(CC)c1ccc2cc(C(C)=O)c(=O)oc2c1`, the “activity, negative = inhibition” value is -11% (inactive).

`O=C(O)c1cccnc1C(=O)O`: the “activity, negative = inhibition” value is 8.44% (inactive).

On to `CCOc1ccc(N2C(=O)/C(=C/c3cc(OC)c(OC)c(OC)c3)N(CC(=O)OC)C2=S)cc1`, for which the “activity, negative = inhibition” value was -3.36% (inactive).

Regarding `O=C(Nc1ccccc1-c1nc2ccccc2[nH]1)c1ccc(S(=O)(=O)N2CCCCC2)cc1`, the “activity, negative = inhibition” value is -16.2% (inactive).

Consider `N#Cc1nc(-c2cccs2)oc1NCc1ccccc1`, for which the AC50 was 4.47 µM (active).

In the case of `O=C1CCCC2=C1C(c1ccc(Cl)cc1)C1C(=O)c3ccccc3C1=N2` (centres undefined), the AC50 was 25.1 µM (active).

Take `FC(F)(F)c1cnc(N2CCC(=NOCc3ccc(Cl)cc3)CC2)c(Cl)c1`: the “activity, negative = inhibition” value is -2.76% (inactive).

Regarding `Cc1ccc(SCc2nnc(NC(=O)c3ccccc3)s2)cc1`, the “activity, negative = inhibition” value is 2.7% (inactive).

For the molecule `COc1ccccc1/C=N/NC(=O)CC(=O)Nc1ccc(Cl)c(Cl)c1`, the AC50 is 28.2 µM (active).

Consider `CC(=O)NCCNc1nc(-c2ccc(C(=O)N(C)C)cc2)nc2ccccc12`, for which the “activity, negative = inhibition” value is -4.75% (inactive).

With `CO[C@H]1COC(=O)C/C=C\[C@@H](C)[C@H](OC)COC(=O)[C@H]2CCCN2C(=O)C/C=C\[C@@H]1C`, the “activity, negative = inhibition” value is 18.5% [at 11.4 µM] (inactive).

`C(/C=C/c1ccco1)=N/N1CCN(c2ccccc2)CC1`: the “activity, negative = inhibition” value was -7.09% (inactive).

As for `Cc1nn(CC(=O)NCc2ccccc2)c(C)c1[N+](=O)[O-]`, the “activity, negative = inhibition” value was -17.4% (inactive).

As to `CO[C@@H](C(C)C)[C@@H](C)[C@@H]1OC(=O)C[C@@H]1O`, the activity, negative = inhibition was -14.8% [at 11.4 µM] (inactive).

`Cc1ccc(NC(=O)CN(C)C(=O)CSc2n[nH]c(N)n2)cc1`: the “activity, negative = inhibition” value is -2.04% (inactive).

Consider `Cc1nc(S(=O)(=O)N(C)c2ccccc2)c(C#N)c(C)c1Cl`, for which the “activity, negative = inhibition” value was -18.8% (inactive).

On to `Cc1cnc(CNc2ncncc2-c2ccccc2C#N)cn1`, for which the “activity, negative = inhibition” value was -2.44% (inactive).

As to `COc1cccc(OC)c1OCCNC[C@@H]1COc2ccccc2O1`, the AC50 is 251 nM (active) and inactive.

In the case of `CCn1c(SCC(=O)NC2CCCCC2)nnc1-c1cc2cccc(OC)c2o1`, the “activity, negative = inhibition” value is -23.6% (inactive).

`CCOC(=O)c1[nH]c(C(=O)O)c(CCC(=O)OC)c1C`: the “activity, negative = inhibition” value was 1.16% (inactive).

As to `CN(C)C(=O)Oc1cccc([N+](C)(C)C)c1`, the “activity, negative = inhibition” value was 3.32% (inactive).

`O=C(O)[C@H]1[C@H](C(=O)O)[C@H](C(=O)O)C[C@@H]1C(=O)O`: the activity, negative = inhibition was -4.27% [at 11.4 µM] (inactive).

Consider `OC1(c2ccc(OC(F)F)cc2)CSC(=Nc2cccnc2)N1C1CC1` (centres undefined), for which the AC50 is 2 µM (active).

`O=c1oc2ccccc2cc1-c1csc(NN=C2CCCCC2)n1`: the AC50 is 2.82 µM (active).

As for `CC(=O)Nc1c2c3c(cccc3n(C)c1=O)C(=O)c1ccccc1-2`, the “activity, negative = inhibition” value is 8.07% (inactive).

In the case of `Cn1c(=O)c(-c2ccccc2)nc2cnc(Oc3ccccc3)nc21`, the “activity, negative = inhibition” value was -7.05% (inactive).

With `O=c1onc2cnc3ccccc3n12`, the “activity, negative = inhibition” value was 5.31% (inactive).

Take `COc1ccc(Oc2ncc3ncc(=O)n(C)c3n2)cc1`: the “activity, negative = inhibition” value is -5.86% (inactive).

As for `Nc1ccccc1C(=O)/C=C\c1ccc2c(c1)OCO2`, the AC50 is 3.16 µM (active).

On to `CSc1nncc(-c2ccc(F)c(F)c2)n1`, for which the “activity, negative = inhibition” value is 29.6% (inactive).

For the molecule `CCCCC1(C)Nc2ccccc2-c2nc3ccccc3n21` (centres undefined), the AC50 is 20 µM (active).

For `COc1cc2cc(CN(CCCO)S(=O)(=O)c3ccccc3Cl)c(=O)[nH]c2cc1OC`, the “activity, negative = inhibition” value is 5.86% (inactive).

As for `Cc1ccc(C)c(Nc2nc3nonc3nc2N2CCOCC2)c1`, the “activity, negative = inhibition” value was -9.71% (inactive).

With `CCCCCSc1nncc(=O)[nH]1`, the “activity, negative = inhibition” value is -0.262% (inactive).

As for `CC1CCCC(C)N1CCNC(=O)Cn1nc(-c2ccccc2)ccc1=O` (centres undefined), the concentration at half-maximal activity (AC50) is 22.4 µM (active).

`COc1ccc(CCN2CC34C=CC(O3)C(C(=O)NCc3ccccc3)C4C2=O)cc1OC` (centres undefined): the “activity, negative = inhibition” value was 2.38% (inactive).

On to `CN1CCN(c2ncnc3ccc(-c4ccc5c(c4)OCO5)cc23)CC1`, for which the AC50 is 0.251 µM (active).

In the case of `c1ccc(CNc2ccnc(-c3ccc4c(c3)OCO4)n2)cc1`, the AC50 was 1.58 µM (active).

On to `COc1ccc(C(=O)N2CCC3(CCN(C)CC3)CC2)cc1`, for which the “activity, negative = inhibition” value is -0.103% (inactive).

Consider `O=C(CSc1nc2ccccc2c2ccccc12)c1ccccc1`, for which the activity, negative = inhibition is 15.3% [at 11.4 µM] (inactive).

As for `CCOc1ccc(C2=[N+]([O-])C(C)(C)N(O)C2(C)C)cc1`, the “activity, negative = inhibition” value was -0.754% (inactive).

Consider `C#CCCCO/N=C1/C[C@@H](O)[C@@H](O)[C@@H]2[C@@H]3C(=O)N([C@@H](C)c4ccccc4)C(=O)[C@H]3CC[C@H]12`, for which the activity, negative = inhibition is 12% [at 11.4 µM] (inactive).

`O=C(O)[C@@H](O)c1ccc(F)cc1`: the activity, negative = inhibition was 4.43% [at 11.4 µM] (inactive).

As to `N[C@@H](CSCc1ccccc1)C(=O)O`, the activity, negative = inhibition is -7.04% [at 11.4 µM] (inactive).

With `N[C@@H](C(=O)O)c1cc(O)ccc1Cl`, the “activity, negative = inhibition” value is 4.25% (inactive).

Take `O=C(N/N=C/C=C/c1ccccc1)c1cc2c(ccc3ccccc32)o1`: the “activity, negative = inhibition” value was 15.2% (inactive).

For `CCNc1ncc2nc(-c3cccs3)c(=O)n(Cc3cccc(OC)c3)c2n1`, the “activity, negative = inhibition” value is -8.54% (inactive).

`O=C(Nc1cccc(F)c1)/C(=C\c1ccco1)NC(=O)c1cccs1`: the “activity, negative = inhibition” value is 4.82% (inactive).

Turning to `O=C(O)CSc1ncnc2sc3c(c12)CCC3`, the “activity, negative = inhibition” value is -4.52% (inactive).

On to `O=S(=O)(c1ccc(Br)cc1)N1CCN(S(=O)(=O)c2ccc(Br)cc2)CC1`, for which the activity, negative = inhibition was -1.87% [at 11.4 µM] (inactive).

For the molecule `COc1ccc(C)cc1NC(=O)CN1CCN(S(=O)(=O)c2ccc(F)cc2)CC1`, the “activity, negative = inhibition” value is -21.5% (inactive).

As for `O=C(O)[C@H](Cc1c[nH]c2ccccc12)N1C(=O)c2ccccc2C1=O`, the activity, negative = inhibition was -2.59% [at 11.4 µM] (inactive).

In the case of `CCCc1nnc(SCC(=O)N2CCCCC2)n1CC1CCCO1` (centres undefined), the “activity, negative = inhibition” value was -8.47% (inactive).

Consider `C[C@@H](CN1CCC(Cc2ccccc2)CC1)[C@@H](O)c1ccc(O)cc1`, for which the “activity, negative = inhibition” value was -20.7% (inactive).

Turning to `CC(Sc1ccc2c(c1)OCCO2)C(=O)Nc1ncc(Cl)cc1Cl` (centres undefined), the AC50 was 12.6 µM (active).

`Nc1ccc(Oc2ccc3nc(-c4ccccc4)c(-c4ccc([N+](=O)[O-])cc4)nc3c2)cc1`: the “activity, negative = inhibition” value was 10.3% (inactive).

As to `COC(=O)[C@@H]1C[C@H]1[C@@H](NC(=O)c1cccnc1)c1ccccc1`, the “activity, negative = inhibition” value was -11.1% (inactive).

As for `CCc1nn(C)c(-c2n[nH]c(=S)n2N)c1Cl`, the “activity, negative = inhibition” value was -3.2% (inactive).

For `Cc1cc(C(=O)NNC(=S)NC(C)c2ccccc2)c2ccccc2n1` (centres undefined), the “activity, negative = inhibition” value is -18.2% (inactive).

On to `Cn1cc[nH]c1=S`, for which the activity, negative = inhibition was 6.67% [at 25.6 µM] (inactive).

The values above are taken from PubChem BioAssay AID1851 (National Center for Advancing Translational Sciences (NCATS), 2009).
